In PubChem BioAssay AID1159580 (chemical genetic matrix, 2015):
“And” between values parts separate entries of the source, which are not always exact repeats. Equal values may be shown once. About 2,000 (36%) of roughly 5,500 compounds were called active. About 18% were inconclusive and are not listed. Cut-off read from the data, not from the text of the source: active = normalized growth mostly below about 0.91 (no sharp cut-off); inconclusive = no clear call, values can overlap the other calls; inactive = mostly above about 0.92. This is one part of the list.

Experiment: chemical genetic growth profiling, strain panel (AID 1159580);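 note: tested at 20 µM; growth read once vehicle control cultures reached saturation at 30 °C; 1 = growth at the plate median or of vehicle wells; lower values mean less growth of the strain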
Conditions: growth OD

Measured: normalized growth

CN1C(=O)CCS(=O)(=O)C1c1ccc(Cl)cc1 (stereo unspecified)
inactive: S. cerevisiae deletion strains, locus YJR075W, strain HOC1, hits give low values 1.04 and 1.02 | S. cerevisiae deletion strains, locus YKL009W, strain mrt4, hits give low values 1.03 | S. cerevisiae deletion strains, locus YKL068W, hits give low values 1.01 | S. cerevisiae deletion strains, locus YKL085W, strain MDH1 (second series), hits give low values 1.01 | S. cerevisiae deletion strains, locus YKL085W, strain MDH1, hits give low values 1.01 | S. cerevisiae deletion strains, locus YKL160W, strain elf1, hits give low values 1.02 | S. cerevisiae deletion strains, locus YKL190W, strain CNB1, hits give low values 1.01 | S. cerevisiae deletion strains, locus YKR001C, strain vps1, hits give low values 1.01 | S. cerevisiae deletion strains, locus YKR026C, strain gcn3, hits give low values 0.976 | S. cerevisiae deletion strains, locus YKR091W, strain srl3, hits give low values 0.984 | S. cerevisiae deletion strains, locus YLL001W, strain dnm1, hits give low values 0.979 | S. cerevisiae deletion strains, locus YLL026W, hits give low values 0.999 | S. cerevisiae deletion strains, locus YLL041C, strain sdh2, hits give low values 0.984 | S. cerevisiae deletion strains, locus YLR027C, strain aat2, hits give low values 0.998 | S. cerevisiae deletion strains, locus YLR039C, strain RIC1, hits give low values 1.04 | S. cerevisiae deletion strains, locus YLR058C, strain SHM2, hits give low values 1.01 | S. cerevisiae deletion strains, locus YLR102C, strain apc9, hits give low values 1.01 | S. cerevisiae deletion strains, locus YLR113W, strain HOG1, hits give low values 0.99 | S. cerevisiae deletion strains, locus YLR221C, strain rsa3, hits give low values 0.978 | S. cerevisiae deletion strains, locus YLR258W, strain gsy2, hits give low values 0.988 | S. cerevisiae deletion strains, locus YLR262C, strain YPT6 (second series), hits give low values 0.987 | S. cerevisiae deletion strains, locus YLR262C, strain YPT6, hits give low values 1.06 | S. cerevisiae deletion strains, locus YLR268W, strain sec22, hits give low values 1.06 | S. cerevisiae deletion strains, locus YLR320W, strain mms22, hits give low values 0.939 | S. cerevisiae deletion strains, locus YLR330W, strain CHS5, hits give low values 1.01 | S. cerevisiae deletion strains, locus YLR342W, strain FKS1 (second series), hits give low values 1.01 | S. cerevisiae deletion strains, locus YLR342W, strain FKS1, hits give low values 1.01 | S. cerevisiae deletion strains, locus YLR357W, strain rsc2, hits give low values 0.954 | S. cerevisiae deletion strains, locus YLR370C, strain arc18, hits give low values 0.991 | S. cerevisiae deletion strains, locus YLR371W, strain rom2, hits give low values 1.02 | S. cerevisiae deletion strains, locus YLR384C, strain iki3, hits give low values 0.996 | S. cerevisiae deletion strains, locus YLR418C, strain cdc73, hits give low values 1.02 | S. cerevisiae deletion strains, locus YML016C, strain PPZ1, hits give low values 1.01 | S. cerevisiae deletion strains, locus YML032C, strain rad52, hits give low values 1.04 | S. cerevisiae deletion strains, locus YML120C, strain ndi1, hits give low values 0.948 | S. cerevisiae deletion strains, locus YML124C, strain tub3, hits give low values 1.01 | S. cerevisiae deletion strains, locus YMR058W, strain fet3, hits give low values 0.979 | S. cerevisiae deletion strains, locus YMR078C, strain ctf18, hits give low values 1.02 | S. cerevisiae deletion strains, locus YMR125W, strain sto1, hits give low values 0.982 | S. cerevisiae deletion strains, locus YMR129W, hits give low values 0.974 | S. cerevisiae deletion strains, locus YMR205C, strain PFK2, hits give low values 0.947 | S. cerevisiae deletion strains, locus YMR223W, strain ubp8, hits give low values 1 | S. cerevisiae deletion strains, locus YMR231W, strain pep5, hits give low values 0.987 | S. cerevisiae deletion strains, locus YMR263W, strain SAP30, hits give low values 1.02 and 0.996 | S. cerevisiae deletion strains, locus YMR307W, strain GAS1, hits give low values 1 and 0.99 | S. cerevisiae deletion strains, locus YNL067W, strain RPL9B, hits give low values 1.03 | S. cerevisiae deletion strains, locus YNL071W, strain lat1, hits give low values 0.979 | S. cerevisiae deletion strains, locus YNL128W, strain TEP1, hits give low values 1.03 | S. cerevisiae deletion strains, locus YNL153C, strain GIM3, hits give low values 1.02 and 0.995 | S. cerevisiae deletion strains, locus YNL175C, strain NOP13, hits give low values 1.01 | S. cerevisiae deletion strains, locus YNL183C, strain NPR1, hits give low values 0.883 | S. cerevisiae deletion strains, locus YNL197C, strain WHI3, hits give low values 1 | S. cerevisiae deletion strains, locus YNL209W, strain ssb2, hits give low values 0.984 | S. cerevisiae deletion strains, locus YNL224C, strain SQS1, hits give low values 1 | S. cerevisiae deletion strains, locus YNL233W, strain BNI4, hits give low values 1.02 | S. cerevisiae deletion strains, locus YNL248C, strain rpa49, hits give low values 1.03 | S. cerevisiae deletion strains, locus YNL250W, strain rad50, hits give low values 1.01 | S. cerevisiae deletion strains, locus YNL271C, strain bni1, hits give low values 1.02 | S. cerevisiae deletion strains, locus YNL298W, strain CLA4, hits give low values 1.02 | S. cerevisiae deletion strains, locus YNL307C, strain MCK1, hits give low values 1.01 | S. cerevisiae deletion strains, locus YNL322C, strain KRE1 (second series), hits give low values 1 | S. cerevisiae deletion strains, locus YNL322C, strain KRE1, hits give low values 1.01 | S. cerevisiae deletion strains, locus YNR049C, strain mso1, hits give low values 0.992 | S. cerevisiae deletion strains, locus YNR052C, strain pop2, hits give low values 1.02 | S. cerevisiae deletion strains, locus YOL006C, strain TOP1, hits give low values 1.1 | S. cerevisiae deletion strains, locus YOL012C, strain htz1 0.9 | S. cerevisiae deletion strains, locus YOL147C, strain pex11, hits give low values 1.01 | S. cerevisiae deletion strains, locus YOR001W, strain rrp6, hits give low values 0.94 | S. cerevisiae deletion strains, locus YOR061W, strain CKA2, hits give low values 1.01 | S. cerevisiae deletion strains, locus YOR069W, strain VPS5, hits give low values 1.01 | S. cerevisiae deletion strains, locus YOR070C, strain gyp1, hits give low values 0.993 | S. cerevisiae deletion strains, locus YOR080W, strain dia2, hits give low values 0.982 | S. cerevisiae deletion strains, locus YOR083W, strain WHI5 (second series), hits give low values 1.03 | S. cerevisiae deletion strains, locus YOR083W, strain WHI5, hits give low values 0.994 | S. cerevisiae deletion strains, locus YOR106W, strain vam3, hits give low values 1.02 | S. cerevisiae deletion strains, locus YOR136W, strain idh2, hits give low values 1.01 | S. cerevisiae deletion strains, locus YOR144C, strain elg1, hits give low values 1.01 | S. cerevisiae deletion strains, locus YOR184W, strain ser1, hits give low values 1.01 | S. cerevisiae deletion strains, locus YOR231W, strain MKK1, hits give low values 0.996 | S. cerevisiae deletion strains, locus YOR265W, strain rbl2, hits give low values 0.982 | S. cerevisiae deletion strains, locus YOR270C, strain vph1, hits give low values 0.992 | S. cerevisiae deletion strains, locus YOR290C, strain snf2, hits give low values 1.01 | S. cerevisiae deletion strains, locus YOR316C, strain cot1, hits give low values 1.01 | S. cerevisiae deletion strains, locus YPL051W, strain arl3, hits give low values 1.03 | S. cerevisiae deletion strains, locus YPL055C, strain LGE1, hits give low values 1.05 and 1.03 | S. cerevisiae deletion strains, locus YPL078C, strain atp4, hits give low values 1.01 | S. cerevisiae deletion strains, locus YPL106C, strain sse1, hits give low values 0.952 | S. cerevisiae deletion strains, locus YPL240C, strain hsp82, hits give low values 0.981 | S. cerevisiae deletion strains, locus YPL241C, strain CIN2, hits give low values 1 and 1.01 | S. cerevisiae deletion strains, locus YPL256C, strain CLN2, hits give low values 0.956 | S. cerevisiae deletion strains, locus YPR119W, strain clb2, hits give low values 1.02 | S. cerevisiae deletion strains, locus YPR141C, strain kar3, hits give low values 1.01 | S. cerevisiae deletion strains, locus YPR163C, strain tif3, hits give low values 1.02 | S. cerevisiae deletion strains, locus YPR167C, strain met16, hits give low values 1.01 | S. cerevisiae deletion strains, strain wtn01, hits give low values 1.03 | S. cerevisiae strains, strain wild type, hits give low values 1.02
